What was measured:
Test in all cases: DAPPL (digital affinity profiling via proximity ligation, sequencing); 10 mM Tris-HCl pH 7.5, 50 mM NaCl, 1 mM DTT, 4% glycerol, room temperature, 30 min; GST-TFs on glutathione beads, 16-mer random dsDNA library, 0.1% formaldehyde crosslink after washing; high values mean tight binding
Conditions in all cases: protein: recombinant; tags: N-terminal GST; dsDNA, one strand shown
FLI1 = target: T1, FLI1 (Homo sapiens, UniProt Q01543 1-452)
T1 sequence: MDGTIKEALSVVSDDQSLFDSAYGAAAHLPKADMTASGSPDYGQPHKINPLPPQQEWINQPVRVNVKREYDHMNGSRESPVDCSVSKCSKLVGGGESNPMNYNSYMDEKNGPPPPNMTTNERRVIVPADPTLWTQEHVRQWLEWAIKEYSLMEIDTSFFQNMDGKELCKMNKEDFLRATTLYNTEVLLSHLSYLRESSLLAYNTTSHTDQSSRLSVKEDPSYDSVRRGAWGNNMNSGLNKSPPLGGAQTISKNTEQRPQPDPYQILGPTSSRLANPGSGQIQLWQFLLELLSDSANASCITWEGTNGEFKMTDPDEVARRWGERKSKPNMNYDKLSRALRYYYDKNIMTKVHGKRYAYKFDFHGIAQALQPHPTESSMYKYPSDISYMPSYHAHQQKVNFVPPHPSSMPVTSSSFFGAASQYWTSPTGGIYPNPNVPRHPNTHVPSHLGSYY
Summary of the method: (§1)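 The binding signal reported is, for every hexamer, its read frequency for a factor over its read frequency for the tag-only sample. Reads came from pools of yeast-expressed, GST-fused human transcription factors on glutathione beads, barcoded with DNA and mixed with that sample, which were incubated with 200 nmole of a random double-stranded 16-mer DNA library in Tris/NaCl/DTT/glycerol buffer at room temperature for 30 min. After washing, the pools were crosslinked with 0.1% formaldehyde, proximity-ligated with BsaI/T4 ligase for 1 h at 37 °C, PCR-amplified and sequenced on an Illumina NextSeq500.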

ELK1 = target: T2, ELK1 (Homo sapiens, UniProt P19419 1-428)
T2 sequence: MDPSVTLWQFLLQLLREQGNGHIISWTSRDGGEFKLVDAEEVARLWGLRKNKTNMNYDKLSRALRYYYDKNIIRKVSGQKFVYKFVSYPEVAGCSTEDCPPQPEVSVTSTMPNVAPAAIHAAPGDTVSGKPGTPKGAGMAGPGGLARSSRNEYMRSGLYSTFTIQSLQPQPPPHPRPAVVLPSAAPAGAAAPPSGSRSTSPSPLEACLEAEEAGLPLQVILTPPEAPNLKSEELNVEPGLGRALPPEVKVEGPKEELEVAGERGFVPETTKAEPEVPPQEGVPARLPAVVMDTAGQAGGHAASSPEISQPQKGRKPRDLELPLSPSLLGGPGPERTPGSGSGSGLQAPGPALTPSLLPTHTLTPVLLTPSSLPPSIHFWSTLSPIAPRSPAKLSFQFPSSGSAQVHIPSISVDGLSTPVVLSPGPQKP
Summary of the method: as §1

GABPA = target: T3, GABPA (Homo sapiens, UniProt Q06546 1-454)
T3 sequence: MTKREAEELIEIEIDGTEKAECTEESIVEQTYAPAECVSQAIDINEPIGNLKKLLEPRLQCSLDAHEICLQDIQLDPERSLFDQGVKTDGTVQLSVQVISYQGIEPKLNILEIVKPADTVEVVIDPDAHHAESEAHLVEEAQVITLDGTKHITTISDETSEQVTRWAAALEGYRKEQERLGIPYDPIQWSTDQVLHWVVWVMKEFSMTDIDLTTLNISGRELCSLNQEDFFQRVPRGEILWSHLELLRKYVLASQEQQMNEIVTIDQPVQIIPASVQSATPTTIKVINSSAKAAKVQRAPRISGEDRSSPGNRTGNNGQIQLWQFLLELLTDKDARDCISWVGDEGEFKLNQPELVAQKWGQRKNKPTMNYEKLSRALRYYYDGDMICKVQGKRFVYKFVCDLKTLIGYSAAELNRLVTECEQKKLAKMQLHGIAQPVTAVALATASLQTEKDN
Summary of the method: as §1

ERG = target: T4, ERG (Homo sapiens, UniProt P11308 1-479)
T4 sequence: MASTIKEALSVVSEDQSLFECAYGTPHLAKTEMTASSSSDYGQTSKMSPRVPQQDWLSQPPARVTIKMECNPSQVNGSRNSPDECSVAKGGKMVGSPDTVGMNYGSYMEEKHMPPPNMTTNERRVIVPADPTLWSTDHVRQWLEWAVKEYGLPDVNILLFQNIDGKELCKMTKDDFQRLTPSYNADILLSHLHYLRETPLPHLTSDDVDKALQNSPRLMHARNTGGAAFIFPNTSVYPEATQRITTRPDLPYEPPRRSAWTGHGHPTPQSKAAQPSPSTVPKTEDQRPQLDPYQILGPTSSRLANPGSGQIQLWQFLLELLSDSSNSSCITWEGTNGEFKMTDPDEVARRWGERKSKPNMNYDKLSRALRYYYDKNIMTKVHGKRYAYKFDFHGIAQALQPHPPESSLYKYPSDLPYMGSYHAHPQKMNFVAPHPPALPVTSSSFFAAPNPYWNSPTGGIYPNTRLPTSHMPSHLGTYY
Summary of the method: as §1

ELF1 = ELF1 (Homo sapiens, UniProt P32519 1-619)
Sequence of ELF1 (P32519 whole entry): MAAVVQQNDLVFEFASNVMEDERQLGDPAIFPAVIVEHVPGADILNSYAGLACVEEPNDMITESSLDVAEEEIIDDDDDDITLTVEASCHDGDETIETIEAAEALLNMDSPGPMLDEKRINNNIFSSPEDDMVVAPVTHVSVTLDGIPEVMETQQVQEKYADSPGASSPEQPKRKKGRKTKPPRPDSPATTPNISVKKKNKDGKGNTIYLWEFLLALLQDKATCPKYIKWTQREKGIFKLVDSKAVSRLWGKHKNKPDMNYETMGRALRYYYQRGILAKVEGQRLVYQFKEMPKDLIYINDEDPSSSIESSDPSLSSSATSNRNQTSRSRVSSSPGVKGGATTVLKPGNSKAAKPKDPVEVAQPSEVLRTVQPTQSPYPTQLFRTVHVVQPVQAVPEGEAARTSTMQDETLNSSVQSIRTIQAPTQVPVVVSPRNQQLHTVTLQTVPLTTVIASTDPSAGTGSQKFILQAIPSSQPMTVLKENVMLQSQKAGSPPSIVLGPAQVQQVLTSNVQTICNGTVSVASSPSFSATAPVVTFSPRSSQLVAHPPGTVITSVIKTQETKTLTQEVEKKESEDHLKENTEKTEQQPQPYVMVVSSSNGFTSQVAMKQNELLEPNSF
Summary of the method: as §1

EHF = target: T5, EHF (Homo sapiens, UniProt Q9NZC4 1-300)
T5 sequence: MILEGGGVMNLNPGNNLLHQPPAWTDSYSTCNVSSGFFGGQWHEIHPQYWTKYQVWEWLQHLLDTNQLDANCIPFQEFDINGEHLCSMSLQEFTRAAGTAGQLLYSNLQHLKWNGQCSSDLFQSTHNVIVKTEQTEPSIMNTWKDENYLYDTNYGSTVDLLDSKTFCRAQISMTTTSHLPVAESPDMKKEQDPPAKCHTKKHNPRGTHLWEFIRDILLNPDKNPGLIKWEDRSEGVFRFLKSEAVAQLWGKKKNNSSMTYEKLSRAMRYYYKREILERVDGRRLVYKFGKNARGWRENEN
Summary of the method: as §1

SPI1 = SPI1 (Homo sapiens, UniProt P17947 1-270)
Summary of the method: as §1

SPIB = SPIB (Homo sapiens, UniProt Q01892 1-262)
Sequence of SPIB (Q01892 whole entry): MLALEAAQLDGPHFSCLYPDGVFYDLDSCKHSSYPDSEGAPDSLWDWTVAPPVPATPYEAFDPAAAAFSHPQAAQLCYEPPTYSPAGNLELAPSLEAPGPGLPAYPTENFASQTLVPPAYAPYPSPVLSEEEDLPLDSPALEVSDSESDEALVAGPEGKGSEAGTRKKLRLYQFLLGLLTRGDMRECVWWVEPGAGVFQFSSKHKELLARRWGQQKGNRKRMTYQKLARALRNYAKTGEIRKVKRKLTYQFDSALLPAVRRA
Summary of the method: as §1

ELK3 = target: T6, ELK3 (Homo sapiens, UniProt P41970 1-407)
T6 sequence: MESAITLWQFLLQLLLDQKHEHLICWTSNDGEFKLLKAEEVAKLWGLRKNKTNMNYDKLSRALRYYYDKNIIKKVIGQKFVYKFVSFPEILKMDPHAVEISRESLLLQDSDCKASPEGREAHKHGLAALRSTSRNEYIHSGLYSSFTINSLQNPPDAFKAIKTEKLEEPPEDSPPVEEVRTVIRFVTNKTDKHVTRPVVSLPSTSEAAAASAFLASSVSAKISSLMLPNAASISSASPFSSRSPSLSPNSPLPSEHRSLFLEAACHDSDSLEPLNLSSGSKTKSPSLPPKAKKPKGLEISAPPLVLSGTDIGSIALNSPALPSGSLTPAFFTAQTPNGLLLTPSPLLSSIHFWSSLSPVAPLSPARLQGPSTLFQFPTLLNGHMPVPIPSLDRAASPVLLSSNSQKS
Summary of the method: as §1

Sequence	binding signal (FLI1)	binding signal (ELK1)	binding signal (GABPA)	binding signal (ERG)	binding signal (ELF1)	binding signal (EHF)	binding signal (SPI1)	binding signal (SPIB)	binding signal (ELK3)
TATCCG	2.64 fold enrichment (6-mer frequency, TF over GST control)	2.53 fold enrichment (6-mer frequency, TF over GST control)	2.26 fold enrichment (6-mer frequency, TF over GST control)	3.2 fold enrichment (6-mer frequency, TF over GST control)	2.38 fold enrichment (6-mer frequency, TF over GST control)	2.48 fold enrichment (6-mer frequency, TF over GST control)	2.29 fold enrichment (6-mer frequency, TF over GST control)	2.8 fold enrichment (6-mer frequency, TF over GST control)	2.41 fold enrichment (6-mer frequency, TF over GST control)
TAGCCC	1.23 fold enrichment (6-mer frequency, TF over GST control)	1.18 fold enrichment (6-mer frequency, TF over GST control)	1.12 fold enrichment (6-mer frequency, TF over GST control)	1.12 fold enrichment (6-mer frequency, TF over GST control)	1.08 fold enrichment (6-mer frequency, TF over GST control)	1.21 fold enrichment (6-mer frequency, TF over GST control)	1.13 fold enrichment (6-mer frequency, TF over GST control)	1.16 fold enrichment (6-mer frequency, TF over GST control)	1.24 fold enrichment (6-mer frequency, TF over GST control)
TCTAGC	1.31 fold enrichment (6-mer frequency, TF over GST control)	1.34 fold enrichment (6-mer frequency, TF over GST control)	1.24 fold enrichment (6-mer frequency, TF over GST control)	1.32 fold enrichment (6-mer frequency, TF over GST control)	1.35 fold enrichment (6-mer frequency, TF over GST control)	1.38 fold enrichment (6-mer frequency, TF over GST control)	1.21 fold enrichment (6-mer frequency, TF over GST control)	1.19 fold enrichment (6-mer frequency, TF over GST control)	1.44 fold enrichment (6-mer frequency, TF over GST control)
ACTATA	1.37 fold enrichment (6-mer frequency, TF over GST control)	1.28 fold enrichment (6-mer frequency, TF over GST control)	1.33 fold enrichment (6-mer frequency, TF over GST control)	1.31 fold enrichment (6-mer frequency, TF over GST control)	1.33 fold enrichment (6-mer frequency, TF over GST control)	1.29 fold enrichment (6-mer frequency, TF over GST control)	1.43 fold enrichment (6-mer frequency, TF over GST control)	1.28 fold enrichment (6-mer frequency, TF over GST control)	1.29 fold enrichment (6-mer frequency, TF over GST control)
CTACGC	1.71 fold enrichment (6-mer frequency, TF over GST control)	1.59 fold enrichment (6-mer frequency, TF over GST control)	1.56 fold enrichment (6-mer frequency, TF over GST control)	1.47 fold enrichment (6-mer frequency, TF over GST control)	1.55 fold enrichment (6-mer frequency, TF over GST control)	1.56 fold enrichment (6-mer frequency, TF over GST control)	1.59 fold enrichment (6-mer frequency, TF over GST control)	1.6 fold enrichment (6-mer frequency, TF over GST control)	1.56 fold enrichment (6-mer frequency, TF over GST control)
TTTTGC	1.51 fold enrichment (6-mer frequency, TF over GST control)	1.39 fold enrichment (6-mer frequency, TF over GST control)	1.38 fold enrichment (6-mer frequency, TF over GST control)	1.26 fold enrichment (6-mer frequency, TF over GST control)	1.42 fold enrichment (6-mer frequency, TF over GST control)	1.28 fold enrichment (6-mer frequency, TF over GST control)	1.43 fold enrichment (6-mer frequency, TF over GST control)	1.45 fold enrichment (6-mer frequency, TF over GST control)	1.42 fold enrichment (6-mer frequency, TF over GST control)
ATTAAA	1.14 fold enrichment (6-mer frequency, TF over GST control)	1.1 fold enrichment (6-mer frequency, TF over GST control)	1.16 fold enrichment (6-mer frequency, TF over GST control)	1.09 fold enrichment (6-mer frequency, TF over GST control)	1.2 fold enrichment (6-mer frequency, TF over GST control)	1.14 fold enrichment (6-mer frequency, TF over GST control)	1.13 fold enrichment (6-mer frequency, TF over GST control)	1.19 fold enrichment (6-mer frequency, TF over GST control)	1.16 fold enrichment (6-mer frequency, TF over GST control)

From article PMC7862700, “An all-to-all approach to the identification of sequence-specific readers for epigenetic DNA modifications on cytosine”
